In test [1] the test system is CAOV3. Briefly: Primary qHTS to identify gynecologic anti-cancer compounds using libraries of approved drugs and bioactive compounds (AID 1345084). Further: nearly all actives have a fitted effect of over 55% in size. Further: potency means the concentration at half of the fitted maximal effect. On activity change, negative = cytotoxicity: on the % scale 0 is the no-effect control and ±100 the full control effect. The conditions noted are these: Gynecologic cancer cell panel viability, ATPlite luminescence, 48 h; series mostly up to 57.5 µM. The procedure, abridged:
(§1)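 Cytotoxicity screen measuring ATP content by luciferase luminescence. Each compound is applied at five concentrations for 48 h at 37 C with 5% CO2.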
(In general: Quantitative high-throughput screening tests each substance at several concentrations.)

Test [2] deals with CASKI. Described as above. Particulars: Gynecologic cancer cell panel viability, ATPlite luminescence, 48 h; series mostly up to 57.5 µM. The procedure, abridged:
as §1
(In general: Cellular ATP, detected with luciferase, serves as a proxy for viable cell number.)

Test [3] relates to Es-2. The test is described as above. The conditions noted are these: Gynecologic cancer cell panel viability, ATPlite luminescence, 48 h; series mostly up to 57.5 µM. The procedure, abridged:
as §1

Test [4] deals with HeLa. Described as above. The conditions noted are these: Gynecologic cancer cell panel viability, ATPlite luminescence, 48 h; series mostly up to 57.5 µM. The procedure, abridged: as §1
The test system of test [5] is Hek293T. The test is described as above. The conditions noted are these: Gynecologic cancer cell panel viability, ATPlite luminescence, 48 h, control line for the selectivity index; series mostly up to 57.5 µM. The procedure, abridged:
as §1

Test [6] concerns JEG-3. Described as above. Particulars: Gynecologic cancer cell panel viability, ATPlite luminescence, 48 h; series mostly up to 57.5 µM. The procedure, abridged: as §1
In test [7] the test system is OV90. The description is as above. Particulars: Gynecologic cancer cell panel viability, ATPlite luminescence, 48 h; series mostly up to 57.5 µM. The procedure, abridged:
as §1

The test system of test [8] is PA-1. The test is described as above. Particulars: Gynecologic cancer cell panel viability, ATPlite luminescence, 48 h; series mostly up to 57.5 µM. The procedure, abridged:
as §1

For test [9], the system named is SKOV3. The test is described as above. Particulars: Gynecologic cancer cell panel viability, ATPlite luminescence, 48 h; series mostly up to 57.5 µM. The procedure, abridged: as §1
The test system of test [10] is Tov-21-G. The test is described as above. Particulars: Gynecologic cancer cell panel viability, ATPlite luminescence, 48 h; series mostly up to 57.5 µM. The procedure, abridged: as §1
For test [11], the system named is Tov112D. Described as above. The conditions noted are these: Gynecologic cancer cell panel viability, ATPlite luminescence, 48 h; series mostly up to 57.5 µM. The procedure, abridged: as §1
Test [12] in a line: Drug repurposing screens with cells derived from glioblastoma tumor samples (AID 1345199). Further: nearly all actives have a fitted effect of over 40% in size. Further: potency means the concentration at half of the fitted maximal effect. On activity, negative = cell killing: on the % scale 0 is the no-effect control and ±100 the full control effect. The conditions noted are these: GBM patient neurospheres viability, ATP luminescence, 48 h. The procedure, abridged: (§2)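 Primary testing used CD133+ neurospheres from four GBM patients, seven concentrations, 48 h exposure and ATP-based viability; confirmation added three slower-growing patient lines.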

The test system of test [13] is astro. The description is as above. Particulars: viability, ATP luminescence, 48 h; series mostly up to 45.9 µM. The procedure, abridged: as §2
A short description of test [14]: qHTS assay for small molecule activators of the human pregnane X receptor (PXR) signaling pathway (AID 720659; call rule not given here; further: 0% is about no effect).
Where [15] appears, read: at 45.9 µM (top of the series), tumour line B.
[16] abbreviates: at 45.9 µM (top of the series), tumour line D.
Setting [17] is: at 46 µM (top of the series), tumour line A.

The structures appear in SMILES notation. Several values for one entry are separate records, joined by “and”; a condition that tells them apart may be missing. Identical values can stand only once. Unmarked numbers belong to inactive results. Inconclusive results are not listed. Activity calls are given as the source filed them. Unless noted, the call rests on the fitted dose curve; in most records, active means well fitted curve in the direction sought with a large enough effect; inconclusive means small, poorly fitted or top-dose-only effect, or another doubt; inactive means no such curve, though single readings can be large; an effect the other way counts as inactive or inconclusive.

On to `COC[C@@H](NC(C)=O)C(=O)NCc1ccccc1`, for which the Potency result in test [1], in [2], in test [3], in [4], in test [5] and in [6] was “inactive” throughout. Also, the Potency entry in test [7], in test [8], in [9], in test [10] and in test [11] was “inactive” in each case.
As to `OCCOc1ccccc1`, the Potency entry in test [1], in test [2], in [3], in test [4], in [5] and in [6] was “inactive” in each case. The Potency result in test [7], in [8], in test [9], in [10], in test [11] and in test [13] was “inactive” each time. The activity, negative = cell killing in test [12] (setting [15]) is 3.03% and -11.2%; in [12] (setting [16]), -21.5% and 1.35%; in test [12] (setting [17]) it was -19.1%. For the same compound, the outcome in test [14] was inactive.
On to `COc1ccc(C(CN(C)C)C2(O)CCCCC2)cc1` (centres undefined), for which the Potency result in test [1], in test [2], in [3], in test [4], in test [5] and in test [6] was “inactive” throughout. In addition, the Potency result in [7], in [8], in [9], in [10], in [11] and in [13] was “inactive” throughout. Moreover, the activity, negative = cell killing in test [12] (setting [15]) is -10.5%; in test [12] (setting [16]), 1.59%; in [12] (setting [17]), -20%.
Consider `COc1ccccc1N1CCNCC1`, for which the Potency result in test [1], in test [2], in test [3], in test [4], in test [5] and in test [6] was “inactive” in each case. In addition, the Potency result in test [7], in test [8], in test [9], in [10], in test [11] and in test [13] was “inactive” in each case. The activity, negative = cell killing in test [12] (setting [15]) is -16.5%; in test [12] (setting [16]), -3.17%; in [12] (setting [17]), -37.1%.
As for `CC[N+](CC)(CC)CC`, the Potency result in test [1], in test [2], in test [3], in test [4], in test [5] and in test [6] was “inactive” throughout. The Potency entry in test [7], in test [8], in [9], in test [10], in test [11] and in test [13] was “inactive” throughout. Also, the figures for the activity, negative = cell killing in [12] (setting [15]), in test [12] (setting [16]) and in test [12] (setting [17]) were -10.8%, -7.23% and -23.7%, respectively.
As for `CN1C(=S)CN=C(c2ccccc2)c2cc(Cl)ccc21`, the Potency result in test [1], in test [2], in [3], in [4], in test [5] and in test [6] was “inactive” each time. Moreover, the Potency result in test [7], in [8], in test [9], in test [10] and in [11] was “inactive” in each case. The activity, negative = cell killing in test [12] (setting [15]) is -24.8%; in test [12] (setting [16]) it was -20.4%.
As to `NN=C(N)N`, the Potency entry in test [1], in [2], in test [3], in [4], in test [5] and in [6] was “inactive” each time. Also, the Potency result in test [7], in test [8], in test [9], in [10], in test [11] and in [13] was “inactive” in each case. In addition, the activity, negative = cell killing in test [12] (setting [15]) was -4.67%; in [12] (setting [16]), 9.02%; in test [12] (setting [17]) it was -2.8%.
Regarding `CC(=O)[C@H]1CC[C@H]2[C@@H]3CC[C@H]4C[C@H](O)CC[C@]4(C)[C@H]3C(=O)C[C@]12C`, the Potency result in test [1], in [2], in [3], in [4], in test [5] and in test [6] was “inactive” in each case. The Potency entry in test [7], in [8], in test [9], in test [10], in test [11] and in test [13] was “inactive” throughout. The activity, negative = cell killing in [12] (setting [15]) is -8.44%; in test [12] (setting [16]), -5.23%.
As for `Cn1cc(C2=C(c3cn(C4CCN(Cc5ccccn5)CC4)c4ccccc34)C(=O)NC2=O)c2ccccc21`, the Potency result in test [1], in [2], in [3], in test [4], in test [5] and in [6] was “inactive” throughout. The Potency result in test [7], in test [8], in test [9], in [10] and in test [11] was “inactive” throughout. The activity, negative = cell killing in test [12] (setting [15]) is 31.3%. The figures for the Potency in test [12] (tumour line A) and in test [12] (tumour line D) were 2.51 µM (active) and 20 µM (active), respectively.
On to `O=C(O)C(=O)c1cn(Cc2ccccc2)c2ccc(-c3ccc(OC(F)(F)F)cc3)cc12`, for which the Potency entry in [1], in [2], in test [3], in test [4], in test [5] and in test [6] was “inactive” each time. Moreover, the Potency entry in test [7], in test [8], in test [9], in [10] and in test [11] was “inactive” throughout.
For `CCC1(C2=NCCN2)Cc2ccccc2O1` (centres undefined), the Potency entry in test [1], in test [2], in test [3], in test [4], in test [5] and in [6] was “inactive” in each case. Moreover, the Potency result in test [7], in test [8], in [9], in [10] and in [11] was “inactive” in each case. The activity, negative = cell killing is -22.3% in test [12] (setting [15]) and -18% in [12] (setting [16]). For the same compound, in test [12] (tumour line A), the Potency was 7.08 µM (active).
On to `CC(O)(CS(=O)(=O)c1ccc(F)cc1)C(=O)Nc1ccc(C#N)c(C(F)(F)F)c1` (centres undefined), for which the Potency entry in test [1], in test [2], in test [3], in [4], in test [5] and in test [6] was “inactive” in each case. Further, the Potency result in test [7], in test [8], in test [9], in test [10] and in test [11] was “inactive” in each case.
As for `O=C(NC(O)C(Cl)(Cl)Cl)NC(O)C(Cl)(Cl)Cl` (centres undefined), the Potency result in test [1], in test [2], in test [3], in test [4], in test [5] and in test [6] was “inactive” in each case. Further, the Potency entry in [7], in test [8], in [9], in [10], in test [11] and in [13] was “inactive” throughout. The results for the activity, negative = cell killing in [12] (setting [15]), in test [12] (setting [16]) and in [12] (setting [17]) were -10.4%, 2.45% and -14.7%, respectively.
On to `Cc1ncc(CNC(=O)N(CCCl)N=O)c(N)n1`, for which the Potency result in test [1], in [2], in test [3], in test [4], in test [5] and in test [6] was “inactive” throughout. For the same compound, the Potency result in test [8], in test [9], in test [10], in test [11] and in test [13] was “inactive” in each case. In addition, the Potency in test [7] was 35.5 µM (active). The values for the activity, negative = cell killing in test [12] (setting [15]), in [12] (setting [16]) and in test [12] (setting [17]) were -2.44%, -2.73% and -26.1%, respectively.
On to `NCC(CC(=O)O)c1ccc(Cl)cc1` (centres undefined), for which the activity change, negative = cytotoxicity is 8.76% [at 0.462 µM] in test [1]; 17.3% [at 0.462 µM] in [2]; 4.42% [at 0.462 µM] in [3]; 8.44% [at 0.462 µM] in test [4]; -3.58% [at 0.462 µM] in test [5]; -6.96% [at 0.462 µM] in test [6]. Besides, the activity change, negative = cytotoxicity in test [7] is 19.2% [at 0.462 µM]; in [8] it was 5.78% [at 0.462 µM]; in test [9] it was 1.02% [at 0.462 µM]; in [10] it was 5.93% [at 0.462 µM]; in test [11] it was -1.06% [at 0.462 µM]. For the same compound, the activity, negative = cell killing was -0.559% in test [12] (setting [15]), -15.2% in [12] (setting [16]) and -26.1% in test [12] (setting [17]). Further, the Potency result in [13] is “inactive”.

These data come from PubChem BioAssay (NCATS).
